# Experimental data taken from PubChem BioAssay (NCATS).
# Values without a mark were called inactive. Results filed as inconclusive are left out. The source made the active and inactive calls. Unless noted, calls follow the shape of the dose curve; as a rule, active = well fitted curve in either direction with a large enough effect (not every such curve was filed as active); inconclusive = small, poorly fitted or top-dose-only effect, or another doubt; inactive = flat fitted curve, though single readings scatter.
# How the values were obtained:
# [1] = biological target: Lysosomal acid glucosylceramidase (Homo sapiens) (UniProt P04062); test: Glucocerebrosidase-p2 (AID 348; in the data active = potency below about 10 µM; also: potency is read from the fitted curve at half-maximal effect); details: purified GBA, blue fluorogenic substrate, 40 min
# Sequence of Lysosomal acid glucosylceramidase (Homo sapiens) (P04062 whole entry, looked up): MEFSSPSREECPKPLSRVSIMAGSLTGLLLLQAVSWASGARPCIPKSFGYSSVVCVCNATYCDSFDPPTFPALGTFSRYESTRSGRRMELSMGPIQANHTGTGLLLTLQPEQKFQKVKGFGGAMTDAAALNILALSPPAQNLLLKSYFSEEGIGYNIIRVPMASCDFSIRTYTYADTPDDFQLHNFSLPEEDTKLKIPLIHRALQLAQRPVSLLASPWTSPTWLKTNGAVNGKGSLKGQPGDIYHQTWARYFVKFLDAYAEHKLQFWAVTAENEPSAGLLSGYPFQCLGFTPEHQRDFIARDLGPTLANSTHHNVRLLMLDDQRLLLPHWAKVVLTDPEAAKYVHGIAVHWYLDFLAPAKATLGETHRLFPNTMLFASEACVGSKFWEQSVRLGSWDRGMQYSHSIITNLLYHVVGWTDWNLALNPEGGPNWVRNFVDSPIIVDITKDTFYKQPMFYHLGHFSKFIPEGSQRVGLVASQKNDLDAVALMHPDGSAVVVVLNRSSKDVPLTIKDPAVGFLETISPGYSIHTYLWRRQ
# Outline: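 Normal human glucocerebrosidase (0.2 nM) with blue fluorogenic substrate (80 uM final) in citrate/phosphate pH 5.9 with 10mM sodium taurocholate, 0.01% tween-20; 40 min RT, NaOH/glycine stop; fluorescence Ex 365/Em 440; AC50 from a titration from 0.6 nM upwards.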
# [2] = AP1 Signaling Pathway (AID 357); details: ME-180 AP-1-bla reporter, EGF-induced, beta-lactamase ratio, 5 h; at 7.69 µM (top of the series) unless noted;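 also: ME-180 reporter cells stimulated with EGF at its EC50 level; % is scaled to controls: 0 for no effect and ±100 for the full control effect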
# Outline: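 First, ME-180 AP-1-bla cells were cultured overnight at 37 °C in low-serum Opti-MEM. Next, titrated compounds with EC50 EGF were incubated 5 hours. Finally, CCF4 was added for 2.5 hours and the 460/530 nm ratio recorded.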
# [3] = biological target: Cytochrome P450 1A2 (Homo sapiens) (UniProt P05177); test: p450-cyp1a2 (AID 410; calls by dose curve; also: potency is read from the fitted curve at half-maximal effect;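 as to activity change, negative = inhibition: -100% = full effect of reference inhibitor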); details: recombinant CYP1A2, luciferin-ME demethylation, luminescence; series mostly up to 11.4 µM
# Sequence of Cytochrome P450 1A2 (Homo sapiens) (P05177 whole entry, looked up): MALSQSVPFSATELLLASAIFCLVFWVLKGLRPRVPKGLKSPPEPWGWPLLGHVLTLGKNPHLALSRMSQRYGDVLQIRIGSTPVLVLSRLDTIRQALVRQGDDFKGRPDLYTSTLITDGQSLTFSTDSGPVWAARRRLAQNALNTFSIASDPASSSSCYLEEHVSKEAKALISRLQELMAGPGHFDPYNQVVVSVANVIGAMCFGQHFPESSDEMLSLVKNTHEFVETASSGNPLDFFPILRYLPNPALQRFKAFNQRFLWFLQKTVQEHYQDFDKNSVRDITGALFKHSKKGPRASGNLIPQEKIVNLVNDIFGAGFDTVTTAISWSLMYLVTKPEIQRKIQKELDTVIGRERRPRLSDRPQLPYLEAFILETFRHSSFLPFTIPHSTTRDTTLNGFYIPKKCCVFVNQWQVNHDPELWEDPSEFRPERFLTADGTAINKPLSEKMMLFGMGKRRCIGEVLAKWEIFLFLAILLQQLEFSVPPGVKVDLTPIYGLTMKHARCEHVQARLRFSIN
# Outline: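 Read-out is luminescence from luciferin produced by CYP1A2 demethylation of Luciferin-ME (100uM, at Km). Detection reagent stopped the 60 min NADPH-dependent reaction; signals were normalized to 57 uM furafylline.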
# [4] = NFAT Signaling Pathway (AID 444); details: Jurkat NFAT-bla M1, carbachol, beta-lactamase ratio, 5 h; at 7.69 µM (top of the series) unless noted;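 also: carbachol stimulus at about its EC50 of 1 µM final; % is scaled to controls: 0 for no effect and ±100 for the full control effect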
# Outline: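 Read-out: CCF4 FRET ratio (460 nm/530 nm) after 1 h RT dye loading, used for %activity and AC50 from titration series. Cells: Jurkat NFAT-β-lactamase/M1 line, treated with compound plus 1 uM carbachol for 5 h, 37 °C.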
# [5] = Stat Signaling Pathway (AID 446); details: ME-180 (cervical carcinoma) SIE beta-lactamase reporter, IL-6 stimulated, 5 h; at 7.69 µM (top of the series) unless noted;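 also: ME-180 cervical cancer cells given 40 pM IL-6 alongside compound; SIE-controlled beta-lactamase reporter measured as 460/530 nm FRET emission ratio; % is scaled to controls: 0 for no effect and ±100 for the full control effect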
# Outline: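 FRET read-out (405 nm excitation, 460/530 nm emission) of a beta-lactamase reporter under a STAT-inducible element in ME-180 cervical carcinoma cells. Cells with compound receive 40 pM IL-6 for 5 h. Values are normalised to AC90 stimulation and AC90 JAK-inhibitor controls.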
# [6] = biological target: Glucocorticoid receptor (Homo sapiens) (UniProt P04150); test: GR-GFP Redistribution (AID 450;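 active = compounds whose dose series gives a full or clear partial fitted curve of increased nuclear translocation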; also: potency is read from the fitted curve at half-maximal effect); details: U2OS GR-GFP nuclear translocation, laser cytometry, 2 h
# Sequence of Glucocorticoid receptor (Homo sapiens) (P04150 whole entry, looked up, the tested form may be a part): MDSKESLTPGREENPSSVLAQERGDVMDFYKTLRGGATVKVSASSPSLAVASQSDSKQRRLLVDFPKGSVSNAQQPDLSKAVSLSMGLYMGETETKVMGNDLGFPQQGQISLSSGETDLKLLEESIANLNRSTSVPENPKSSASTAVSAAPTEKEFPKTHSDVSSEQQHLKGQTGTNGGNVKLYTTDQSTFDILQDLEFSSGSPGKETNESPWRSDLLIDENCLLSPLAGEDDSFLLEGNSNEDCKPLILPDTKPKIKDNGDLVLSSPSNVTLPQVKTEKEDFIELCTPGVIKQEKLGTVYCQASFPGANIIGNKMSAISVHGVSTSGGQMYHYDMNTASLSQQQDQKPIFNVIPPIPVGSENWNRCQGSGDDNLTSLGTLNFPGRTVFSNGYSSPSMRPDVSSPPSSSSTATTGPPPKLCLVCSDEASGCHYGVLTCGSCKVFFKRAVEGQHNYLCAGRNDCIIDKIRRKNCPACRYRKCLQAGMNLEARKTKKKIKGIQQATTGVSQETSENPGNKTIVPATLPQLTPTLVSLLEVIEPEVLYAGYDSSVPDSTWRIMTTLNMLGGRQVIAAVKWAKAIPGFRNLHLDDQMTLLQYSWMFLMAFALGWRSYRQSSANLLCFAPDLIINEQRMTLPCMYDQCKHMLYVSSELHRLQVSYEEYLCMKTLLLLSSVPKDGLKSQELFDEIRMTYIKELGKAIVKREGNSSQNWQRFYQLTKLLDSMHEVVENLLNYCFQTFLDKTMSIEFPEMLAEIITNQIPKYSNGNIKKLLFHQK
# [7] = biological target: Glucocorticoid receptor (Homo sapiens) (UniProt P04150); test: GR-EFC Redistribution (AID 451; calls by dose curve; also: potency is read from the fitted curve at half-maximal effect); details: CHO-K1 GR-EFC translocation, beta-gal luminescence, 2 h
# Outline: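 Translocation of GR-ED fusion to nuclear EA restores b-gal, read by luminescence after 1 h room-temperature detection. Engineered CHO-K1 biosensor cells, 1,000/well, exposed 2 h at 37 C to titrations up to 46 uM final.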
# [8] = biological target: Mitogen-activated protein kinase 10 (Mus musculus) (UniProt Q61831); test: JNK3 AlphaScreen Assay (AID 530); details: JNK3 lysate, c-Jun phosphorylation; series mostly up to 11.4 µM;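 also: kinase came from lysate of stimulated human HepG2 cells; signal reports phosphorylation of biotinylated GST-cJun 1-79 at Ser73 with 10 µM ATP; % is scaled to controls: 0 for no effect and ±100 for the full control effect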
# Outline: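 Kinase buffer: 20 mM Tris-HCl pH 7.6, 10 mM MgCl2, 1 mM DTT, 0.1 mM Na3VO4, 0.01% Tween-20; ATP 10 uM. Substrate biotin-GST-cJun(1-79), enzyme from activated HepG2 lysates. Detection by Ser73 phospho-antibody AlphaScreen.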
# [9] = biological target: 3',5'-cyclic-AMP phosphodiesterase 4B (Homo sapiens) (UniProt Q07343); test: qHTS Assay for Inhibitors of PDE-IV (AID 607; active = well fitted activation curve with a large enough effect in the main read-out, with a control signal flat, not every such curve was filed as active; also: % of control where 0% means no effect); details: HEK293 ACTOne CNG channel cells, membrane potential fluorescence; series mostly up to 22.9 µM
# Sequence of 3',5'-cyclic-AMP phosphodiesterase 4B (Homo sapiens) (Q07343 whole entry, looked up): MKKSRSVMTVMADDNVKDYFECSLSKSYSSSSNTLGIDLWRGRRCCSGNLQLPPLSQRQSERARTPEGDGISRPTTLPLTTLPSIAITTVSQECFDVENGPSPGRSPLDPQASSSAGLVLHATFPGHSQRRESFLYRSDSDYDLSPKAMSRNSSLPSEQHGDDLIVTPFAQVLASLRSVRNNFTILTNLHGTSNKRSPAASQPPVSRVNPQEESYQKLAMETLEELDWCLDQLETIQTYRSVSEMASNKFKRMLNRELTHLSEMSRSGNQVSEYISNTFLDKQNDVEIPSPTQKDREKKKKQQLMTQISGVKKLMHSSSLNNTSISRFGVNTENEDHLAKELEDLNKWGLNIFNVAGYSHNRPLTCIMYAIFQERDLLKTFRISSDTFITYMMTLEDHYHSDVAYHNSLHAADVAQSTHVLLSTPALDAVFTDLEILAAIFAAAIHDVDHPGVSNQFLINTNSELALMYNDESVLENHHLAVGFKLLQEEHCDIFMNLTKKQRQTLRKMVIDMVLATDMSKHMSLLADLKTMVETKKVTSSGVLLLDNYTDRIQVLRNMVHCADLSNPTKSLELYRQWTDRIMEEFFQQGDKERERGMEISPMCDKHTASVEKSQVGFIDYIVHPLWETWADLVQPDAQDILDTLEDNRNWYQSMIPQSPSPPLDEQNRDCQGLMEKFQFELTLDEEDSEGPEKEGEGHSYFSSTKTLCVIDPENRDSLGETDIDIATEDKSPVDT
# Outline: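 Cell-based read-out of cAMP via a modified cyclic nucleotide-gated channel and membrane potential dye (535/590 nm) in HEK293 cells expressing PDE4 endogenously. Compounds tested up to 22.9 uM final; 100 uM RO 20-1724 reference.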
# [10] = biological target: Cytochrome P450 3A4 (Homo sapiens) (UniProt P08684); test: qHTS Assay for Inhibitors and Substrates of Cytochrome P450 3A4 (AID 884; active = well fitted curve in the direction sought with a large enough effect; an effect the other way counts as inactive or inconclusive; also: nearly all actives have a fitted effect of over 50% in size; also: potency is read from the fitted curve at half-maximal effect); details: recombinant CYP3A4, Luciferin-PPXE luminescence; series mostly up to 57.1 µM
# Sequence of Cytochrome P450 3A4 (Homo sapiens) (P08684 whole entry, looked up): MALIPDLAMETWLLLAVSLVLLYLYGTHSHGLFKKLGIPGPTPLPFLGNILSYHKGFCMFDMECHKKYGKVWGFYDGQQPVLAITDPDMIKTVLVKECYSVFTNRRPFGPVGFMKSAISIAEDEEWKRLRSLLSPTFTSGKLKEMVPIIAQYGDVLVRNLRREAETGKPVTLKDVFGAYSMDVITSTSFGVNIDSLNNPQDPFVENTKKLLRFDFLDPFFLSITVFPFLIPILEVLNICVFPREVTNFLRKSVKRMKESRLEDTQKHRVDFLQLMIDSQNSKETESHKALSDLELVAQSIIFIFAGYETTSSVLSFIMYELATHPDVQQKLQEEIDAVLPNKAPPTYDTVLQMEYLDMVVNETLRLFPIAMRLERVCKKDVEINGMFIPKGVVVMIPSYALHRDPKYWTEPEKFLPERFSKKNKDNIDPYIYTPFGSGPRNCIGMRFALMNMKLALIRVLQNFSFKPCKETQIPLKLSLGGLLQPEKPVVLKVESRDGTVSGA
# Outline: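 Luminescent readout of luciferin produced by CYP3A4 (20 nM) dealkylation of Luciferin-PPXE, 25 uM (its KM). NADPH-driven reaction ran 60 min at RT after 10 min compound preincubation; data scaled to 57 uM ketoconazole as 100% inhibition.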
# [11] = biological target: Cytochrome P450 2C9 (Homo sapiens) (UniProt P11712); test: qHTS Assay for Inhibitors and Substrates of Cytochrome P450 2C9 (AID 883; active = well fitted curve in the direction sought with a large enough effect; an effect the other way counts as inactive or inconclusive; also: nearly all actives have a fitted effect of over 60% in size; also: potency is read from the fitted curve at half-maximal effect); details: recombinant CYP2C9, luciferin-H luminescence, 60 min; series mostly up to 11.4 µM
# Sequence of Cytochrome P450 2C9 (Homo sapiens) (P11712 whole entry, looked up): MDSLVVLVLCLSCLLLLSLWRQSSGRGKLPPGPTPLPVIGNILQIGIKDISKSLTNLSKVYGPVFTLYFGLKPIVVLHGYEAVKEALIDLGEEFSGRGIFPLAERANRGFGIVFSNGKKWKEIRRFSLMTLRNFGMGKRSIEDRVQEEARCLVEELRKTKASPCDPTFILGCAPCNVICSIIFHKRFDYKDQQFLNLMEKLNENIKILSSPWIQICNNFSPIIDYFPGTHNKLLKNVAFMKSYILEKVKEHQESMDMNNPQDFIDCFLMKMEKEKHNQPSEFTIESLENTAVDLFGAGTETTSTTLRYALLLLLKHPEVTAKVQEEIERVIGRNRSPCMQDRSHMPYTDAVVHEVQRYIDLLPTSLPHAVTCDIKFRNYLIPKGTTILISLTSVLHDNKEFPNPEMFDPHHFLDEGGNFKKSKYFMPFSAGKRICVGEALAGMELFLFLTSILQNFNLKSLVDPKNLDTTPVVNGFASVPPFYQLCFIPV
# Outline: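 Luminescent read-out of deoxyluciferin hydroxylation, normalized to 57uM sulphaphenazole (AC100). Reaction: 10nM enzyme, 100uM Luciferin-H (equal to KM), 25mM KPO4, 10 min compound preincubation, then 60 min with NADPH regeneration, both at 37C.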
# [12] = biological target: Cytochrome P450 2C19 (Homo sapiens) (UniProt P33261); test: qHTS Assay for Inhibitors and Substrates of Cytochrome P450 2C19 (AID 899; active = well fitted curve in the direction sought with a large enough effect; an effect the other way counts as inactive or inconclusive; also: nearly all actives have a fitted effect of over 60% in size; also: potency is read from the fitted curve at half-maximal effect); details: recombinant CYP2C19, luciferin-H EGE luminescence; series mostly up to 11.4 µM
# Sequence of Cytochrome P450 2C19 (Homo sapiens) (P33261 whole entry, looked up): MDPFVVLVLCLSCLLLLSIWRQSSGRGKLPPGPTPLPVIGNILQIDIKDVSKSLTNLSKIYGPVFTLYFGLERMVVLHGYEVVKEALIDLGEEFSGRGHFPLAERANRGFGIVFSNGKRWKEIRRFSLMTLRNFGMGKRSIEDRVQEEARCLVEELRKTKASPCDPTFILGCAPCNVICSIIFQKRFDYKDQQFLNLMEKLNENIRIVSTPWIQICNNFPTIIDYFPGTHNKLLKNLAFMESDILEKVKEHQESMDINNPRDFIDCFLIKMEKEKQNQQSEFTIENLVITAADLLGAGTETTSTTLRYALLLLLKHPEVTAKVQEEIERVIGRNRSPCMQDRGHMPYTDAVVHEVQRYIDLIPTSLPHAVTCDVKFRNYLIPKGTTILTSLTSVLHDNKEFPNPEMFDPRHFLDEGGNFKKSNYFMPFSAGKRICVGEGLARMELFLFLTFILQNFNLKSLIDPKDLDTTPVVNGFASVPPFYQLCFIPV
# Outline: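 Luminescence readout of luciferin formed from 10uM Luciferin-H EGE (KM level) by 5 nM CYP2C19 in 50mM KPO4. 60 min NADPH-driven reaction at 37C after 10 min compound preincubation; data scaled to 57uM ketoconazole inhibition.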
# [13] = biological target: Cytochrome P450 3A4 (Homo sapiens) (UniProt P08684); test: qHTS Assay for Activators of Cytochrome P450 3A4 (AID 885; active = well fitted curve in the direction sought with a large enough effect; an effect the other way counts as inactive or inconclusive; also: nearly all actives have a fitted effect of over 65% in size); details: recombinant CYP3A4, Luciferin-PPXE luminescence, 60 min; series mostly up to 11.4 µM
# Outline: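 Luminescent readout of luciferin formed from 25 uM Luciferin-PPXE (KM level) by 20 nM CYP3A4 in 200 mM KPO4, with 60 min NADPH-driven reaction at room temperature after 10 min compound exposure. Ketoconazole (57 uM) defined 100% inhibition.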
# [14] = biological target: Cytochrome P450 2D6 (Homo sapiens) (UniProt P10635); test: qHTS Assay for Inhibitors and Substrates of Cytochrome P450 2D6 (AID 891; active = well fitted curve in the direction sought with a large enough effect; an effect the other way counts as inactive or inconclusive; also: nearly all actives have a fitted effect of over 60% in size; also: potency is read from the fitted curve at half-maximal effect); details: recombinant CYP2D6, luciferin-ME EGE luminescence; series mostly up to 11.4 µM
# Sequence of Cytochrome P450 2D6 (Homo sapiens) (P10635 whole entry, looked up): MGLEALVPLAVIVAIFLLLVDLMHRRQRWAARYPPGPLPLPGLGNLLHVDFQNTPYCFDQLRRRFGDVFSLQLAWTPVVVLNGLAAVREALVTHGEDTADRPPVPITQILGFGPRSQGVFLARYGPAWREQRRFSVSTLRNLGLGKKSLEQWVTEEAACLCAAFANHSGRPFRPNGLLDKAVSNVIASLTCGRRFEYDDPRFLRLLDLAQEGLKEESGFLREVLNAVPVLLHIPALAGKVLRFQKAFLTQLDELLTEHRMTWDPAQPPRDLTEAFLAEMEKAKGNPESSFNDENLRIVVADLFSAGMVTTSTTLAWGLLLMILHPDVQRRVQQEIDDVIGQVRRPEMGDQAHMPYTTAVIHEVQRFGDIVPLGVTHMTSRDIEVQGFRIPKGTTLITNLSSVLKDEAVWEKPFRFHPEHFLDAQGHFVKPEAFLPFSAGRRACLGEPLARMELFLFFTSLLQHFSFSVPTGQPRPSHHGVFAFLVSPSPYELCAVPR
# Outline: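 Luminescent read-out of luciferin formed by 5 nM human CYP2D6 demethylating 30 uM Luciferin-ME EGE (Km level) over 60 min at room temperature after NADPH regeneration addition. Data normalized to full inhibition by 1.43 uM quinidine.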
Compound,Potency [1],"activity change, negative = inhibition [2]",Potency [3],"activity change, negative = inhibition [4]","activity, negative = inhibition [5]",Potency [6],Potency [7],Potency [8],Potency [9],Potency [10],Potency [11],Potency [12],"activity change, negative = inhibition [3]",Potency [13],"activity change, negative = inhibition [10]",Potency [14]
Cn1c(=S)c2[nH]c(SCc3cccnc3)nc2n(C)c1=O,> 11.4 µM,-21.1%,3.98 µM (active),0.274%,1.06%,> 46 µM,> 9.22 µM,inactive,inactive,3.16 µM (active),,,,,,
BrC(c1cccc2ccccc12)c1cccc2ccccc12,> 11.4 µM,0.329%,1.26 µM (active),-5.96%,-2.07%,> 46 µM,> 9.22 µM,inactive,inactive,,3.16 µM (active),1.26 µM (active),,,,
O=S(=O)(O)c1cc(O)c2c(N=Cc3ccccc3O)cc(S(=O)(=O)O)cc2c1,> 11.4 µM,-14.5%,,8.24%,-1.77%,> 46 µM,> 9.22 µM,inactive,inactive,,3.16 µM (active),1.58 µM (active),-23.7% [at 2.29 µM],,,
O=c1oc2cc(N=Cc3ccc4c(c3)OCO4)ccc2c2ccccc12,> 11.4 µM,7.4%,0.00794 µM (active),12.7%,-1.72%,> 46 µM,> 9.22 µM,inactive,inactive,3.98 µM (active),,,,inactive,,
O=S(=O)(c1cnccc1N1CCN(CCO)CC1)N1CCCC1,> 11.4 µM,7.47%,,4.17%,8.84%,> 46 µM,> 9.22 µM,inactive,inactive,3.98 µM (active),,,-8.3% [at 2.29 µM],inactive,,
O=C(O)CSC1=NCCN1,> 11.4 µM,17%,inactive,7.29%,4.64%,> 46 µM,> 9.22 µM,inactive,inactive,,inactive,inactive,,,7.95% [at 11.4 µM],inactive
COc1ccc2c(Cl)cc(NC(=S)Nc3ccccc3)nc2c1,10.6 µM,9.58%,0.398 µM (active),12.1%,2.27%,> 46 µM,> 9.22 µM,inactive,inactive,,,,,,67.2% [at 11.4 µM],
S=C1N[C@H](c2ccccc2)N[C@H](c2ccccc2)S1,> 11.4 µM,-0.71%,3.16 µM (active),-21.2%,-1.19%,> 46 µM,> 9.22 µM,inactive,inactive,,2 µM (active),3.98 µM (active),,,,3.98 µM (active)
O=C1CNCCCN2CCN(CCCNCC(=O)Nc3ccc(cc3)S(=O)(=O)c3ccc(cc3)NC(=O)CNCCCN3CCN(CCCNCC(=O)Nc4ccc(cc4)S(=O)(=O)c4ccc(cc4)N1)CC3)CC2,> 11.4 µM,-2.18%,inactive,13.1%,-11%,> 46 µM,> 9.22 µM,inactive,inactive,,inactive,inactive,,,,inactive
O=C(O)c1c(Cl)c(Cl)c(Cl)c(Cl)c1C(=O)Nc1ccc2cn[nH]c2c1,> 11.4 µM,1.63%,0.2 µM (active),4.49%,20.7%,> 46 µM,> 9.22 µM,inactive,inactive,,0.0794 µM (active),,,inactive,,
C[C@H]1[C@H](O)[C@@H](C)C=CC=CC=CC=CC=CC=CC=C[C@H](O[C@@H]2O[C@@H](C)[C@H](O)[C@@H](N)[C@@H]2O)C[C@@H]2O[C@](O)(C[C@@H](O)C[C@@H](O)[C@@H](O)CC[C@@H](O)C[C@@H](O)CC(=O)O[C@H]1C)C[C@H](O)[C@H]2C(=O)O,> 11.4 µM,-7.91%,inactive,-0.0379%,6.85%,> 46 µM,> 9.22 µM,inactive,inactive,,inactive,inactive,,,-24.7% [at 11.4 µM],inactive
O=C(O)c1ccc(SSc2ccc(C(=O)O)cn2)nc1,> 11.4 µM,-2.82%,3.16 µM (active),5.74%,15.8%,> 46 µM,> 9.22 µM,inactive,inactive,,1.58 µM (active),2.51 µM (active),,,,
N#C[C@H](c1ccccc1)N1CCCN([C@@H](C#N)c2ccccc2)C1c1ccccc1O (some centres not stated),> 11.4 µM,8.03%,3.98 µM (active),-26.1%,6.35%,> 46 µM,> 9.22 µM,inactive,inactive,,3.16 µM (active),0.251 µM (active),,,,
